Screening data as filed in PubChem.
DT40 TDP1 no CPT = qHTS for Inhibitors of human tyrosyl-DNA phosphodiesterase 1 (TDP1): qHTS in cells in absence of CPT; DT40 Tdp1-/- hTDP1 cells, no CPT, ATP luminescence, 48 h; Potency, µM (doses to about 46.2 µM), inactives show top-dose activity change, negative = growth inhibition, most hits filed as inhibitors; 15% of 420,000 active; further: potency means the concentration at half of the fitted maximal effect; on the % scale 0 is the no-effect control and ±100 the full control effect; nearly all actives have a fitted effect of over 55% in size
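Compound effects on proliferation are scored in DT40 Tdp1-/-;hTDP1 cells in the absence of CPT. ATP levels (CellTiter-Glo luminescence) are recorded after a ≥48 hr, 37 °C incubation.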
DT40 TDP1 CPT = qHTS for Inhibitors of human tyrosyl-DNA phosphodiesterase 1 (TDP1): qHTS in cells in presence of CPT; chicken DT40 Tdp1-/-;hTDP1 cells + 20 nM CPT, ATP luminescence, 48 h; Potency, µM (series often up to 46.2 µM), for the others: at the top dose activity change, negative = growth inhibition, hits mostly inhibitors; 12% of 420,000 active; AID 686979, 2013; further: potency means the concentration at half of the fitted maximal effect; on the % scale 0 is the no-effect control and ±100 the full control effect; nearly all actives have a fitted effect of over 55% in size
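Chicken DT40 Tdp1-/- cells stably complemented with human TDP1 were seeded at 400 cells/well in medium containing 20 nM camptothecin, exposed to pin-transferred compounds, and grown at 37 °C for at least 48 hr. Viability was read as ATP luminescence.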
SW480 rerep = A quantitative high throughput screen for small molecules that induce DNA re-replication in SW480 colon adenocarcinoma cells; SW480 DNA re-replication, Hoechst DNA content imaging, 48 h; Potency, µM (highest dose often 46.1 µM), for the others: top-dose re-replication activation, hits mostly activators; 1.8% of 340,000 active; further: potency means the concentration at half of the fitted maximal effect; % of control where 0% means no effect; nearly all actives have a fitted effect of over 55% in size
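250 cells/well; 23 nL cpd via pin tool; 48 hr, 37 C, 5% CO2; Hoechst 40 min; imager read of total nuclear intensity, ex 405/em 500-530 nm.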
MCF10A rerep = A quantitative high throughput screen for small molecules that induce DNA re-replication in MCF 10a normal breast cells; MCF 10A DNA re-replication, Hoechst nuclear intensity, 48 h; Potency, µM (highest dose often 46.1 µM), inactives show top-dose activity, positive = re-replication, actives largely listed as activators; 2.9% of 350,000 active; AID 624296, 2012; further: potency means the concentration at half of the fitted maximal effect; % of control where 0% means no effect; nearly all actives have a fitted effect of over 50% in size
IL1B secr inh = qHTS for Inhibitors of Inflammasome Signaling: IL-1-beta AlphaLISA Primary Screen; 4.7% of 360,000 active; activity change, % at 57.5 µM; THP-1 LPS/ATP IL-1B secretion, AlphaLISA, 16 h; stronger effect = lower value; in the data active means activity change below about -50%; inconclusive means mostly about -30% to -49%; further: on the % scale 0 is the no-effect control and ±100 the full control effect
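THP-1 cells pretreated 1 hr with compounds (up to 57.5 uM final), then stimulated with LPS (250 ng/mL final) plus ATP (1.25 mM final); secreted IL-1B measured by AlphaLISA after 16 hr, decreased signal indicating inhibition.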
BCR signal inh = qHTS Assay to Find Inhibitors of Chronic Active B-Cell Receptor Signaling; 0.05% of 340,000 active; ABC-DLBCL IkBa-CBG/CBR reporter, luminescence ratio, 4 h; Potency, µM (titrated, usually from 46.1 µM), for inactives: top-dose activity change, negative = inhibition, usual class: inhibitors; active means well fitted inhibition curve with a large enough effect in the signal ratio, with a control signal flat, not every such curve was filed as active; inconclusive means small, poorly fitted or top-dose-only effect, or effect the other way, or a change in a side signal; the % refers to the signal ratio;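 further: potency means the concentration at half of the fitted maximal effect; plate controls were basal doxycycline-induced cells for no effect and cells given 10 µM MG132 for full effect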
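Doxycycline induced both beetle luciferases in TMD8 lymphoma cells; IKK-driven degradation limits the IkappaBalpha-fused green signal, while red luminescence normalises for cell number and nonspecific effects. Compounds tested up to 46 uM, 4 hrs.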
The depositor's hits bear a star; i = inactive; ? = inconclusive; nt = not tested or not shown; ! = repeats disagree; [ ] = another dose, or the depositor's remark. Sampled rows, rich in hits. Any-hit rate of the full collection: about 19%. Unless noted, the call rests on the fitted dose curve; in most records, active means well fitted curve in the direction sought with a large enough effect; inconclusive means small, poorly fitted or top-dose-only effect, or another doubt; inactive means no such curve, though single readings can be large; an effect the other way counts as inactive or inconclusive.

SMILES | DT40 TDP1 no CPT | DT40 TDP1 CPT | SW480 rerep | MCF10A rerep | IL1B secr inh | BCR signal inh
COc1ccc(CCNC(=O)CNS(=O)(=O)c2ccc(F)c(Cl)c2)cc1OC | -4% | 6% | -44% | -5% | 3 | -9%
Cc1cccc(CN2CCN(C(=O)c3cccc4ccccc34)CC2)c1 | ? | 16µM* | -6% | -3% | -25 | -4%
CC1(C)Cc2c(sc(NC(=O)COc3ccc(Cl)cc3)c2C#N)C(C)(C)N1 | ? | ? | ? | ? | -70* | ?
CCC(=O)Nc1nc(C)c(-c2csc(Nc3ccc(C(=O)O)cc3)n2)s1 | -26% | -1% | 5% | 12% | 0 | ?
O=C(Nc1ccc(CN2CCOCC2)cc1)c1ccc(-c2cccc([N+](=O)[O-])c2)o1 | 16µM* | 21µM* | 17% | 2% | ? | 0%
CCN(C(=O)CCN1C(=O)S/C(=C\c2ccccc2)C1=O)C1CCS(=O)(=O)C1 (stereo not drawn) | ? | 16µM* | -8% | 19% | -23 | ?
CCOc1ccc(C(=O)N2CCc3ccccc32)cc1OCC | -29% | -20% | -30% | ? | 15 | -10%
CCc1cc(=O)n2c([nH]c3ccccc32)c1C#N | ? | ? | -2% | ? | 18 | ?
Cc1cccc(C(=O)NCC(=O)NNC(=O)c2ccccc2O)c1 | -16% | -3% | -138% | 5% | 5 | -24%
COc1cc(Br)cc(/C=C/c2ccc3cccc(O)c3n2)c1O | 9.2µM* | 15µM* | 34% | 16µM* | -6 | ?
COc1ccc(CN(C)CC(=O)Nc2cccc(S(=O)(=O)N3CCCC3)c2)cc1F | 18µM* | ? | -7% | 2% | 14 | ?
Cc1ccc(CN2C(=O)C(C)Sc3ccc(C#N)cc32)cc1 (stereo not drawn) | ? | -20% | nt | nt | 20 | nt
Cc1[nH]c2ccccc2c1C(=O)/C=C/c1ccccc1Cl | ? | -28% | 19% | ? | -105* | -5%
CN(C)c1cccc2c(S(=O)(=O)NC(=O)[C@H]3O[C@@H](n4cnc5c(N)ncnc54)[C@H](O)[C@@H]3O)cccc12 | 11% | 9% | nt | nt | 16 | nt
CC(=O)N1CCN(c2ccc(NCc3ccc(Br)o3)cc2)CC1 | nt | nt | -1% | -3% | nt | -1%
Cc1ccc(C(=O)NCCCC(=O)O)o1 | 7% | 0% | 7% | 6% | -18 | ?
Cc1ncc(CN2CCC(C(=O)Nc3cccc(-c4cscn4)c3)CC2)cn1 | ? | ? | -27% | ? | i | 1%
COCCNC(=O)CN1N=C(c2ccc(OC)cc2)CCC1=O | -9% | ? | -5% | 2% | -9 | -1%
CSc1ncc(C(=O)Nc2cccc(Cl)c2C)c(-c2ccccc2)n1 | ? | -16% | nt | nt | nt | nt
CCC(=O)Nc1cc(OC)c(NC(=O)c2ccccc2)cc1OC | -20% | -23% | -4% | 12% | -16 | 7%
O=C(CNCCc1ccc(F)cc1)Nc1cc(F)ccc1F | 3% | 1% | 3% | -5% | -25 | 1%
O=C(CCNC(=O)c1ccco1)NCCN1C(=O)S/C(=C\c2ccc(F)cc2)C1=O | ? | ? | 1% | -3% | -28 | -14%
Cn1c(=O)[nH]c(=O)c2c1nc(N1CCCCC1)n2CCCSc1nnnn1-c1ccccc1 | ? | ? | -4% | 3% | 3 | -8%
COc1ccc2c(CNCCc3ccco3)c(C(=O)O)n(Cc3ccc(C)cc3)c2c1 | ? | -19% | nt | nt | nt | nt
COc1c(Cl)cc(Cl)cc1C(=O)Nc1ccc(CN2CCOCC2)cc1 | ? | 16µM* | 3% | ? | -58* | 1%
SMILES | DT40 TDP1 no CPT | DT40 TDP1 CPT | SW480 rerep | MCF10A rerep | IL1B secr inh | BCR signal inh
COc1ccc2[nH]cc(C(=O)NCCc3ccccc3)c(=O)c2c1 | 18µM* | -26% | -15% | 0% | -9 | -3%
Oc1ccccc1/C=N/NC(=S)NC1CC2CCC1C2 (stereo not drawn) | ? | ? | 3% | 22% | -78* | ?
Cc1cc(C)c2oc(C(=O)Nc3ccc(S(=O)(=O)N4CCC(C)CC4)cc3)cc(=O)c2c1 | 7.3µM* | 10µM* | -3% | 5% | 0 | 0%
COc1cc(OC)cc(C(=O)NCC(=O)N2CC=C(c3ccccc3)CC2)c1 | 4.6µM* | 3.3µM* | 7.3µM* | ? | 14 | ?
CC(=O)OC1(C(C)=O)CCC2C3CC(Cl)C4=CC(=O)CCC4(C)C3CCC21C (stereo not drawn) | 23µM* | ? | ? | ? | -24 | nt
Cn1cc(CN2CCCC(C(=O)c3cccs3)C2)c(-c2cccc(Cl)c2)n1 (stereo not drawn) | 16µM* | ? | -40%[1.84 µM] | ? | -28 | ?
COc1ccc(-c2nnc(SCC(=O)Nc3ccc4c(c3)OCCO4)n2N)cc1OC | -3% | -4% | -3% | -1% | 12 | 4%
Cc1ccc2nc(NC(=O)CNS(=O)(=O)c3ccc(Br)s3)sc2c1 | -28% | -27% | -12% | ? | 10 | 0%
COc1ccccc1NC(=O)Nc1nn(C)c2cccc(N(C)C)c12 | 16µM* | 15µM* | 0% | 18% | ? | 4%
Cc1ccc2nc(-c3ccccc3)cc(C(=O)N3CCN(S(=O)(=O)c4c(C)noc4C)CC3)c2c1 | 23µM* | ? | 2% | ? | -12 | 12%
O=C(N/N=C(\c1ccccc1)c1ccccn1)c1ccccc1Cl | ? | ? | ? | ? | -104* | ?
CCN(CC)c1ccc2cc(C(=O)NCc3ccc(F)cc3)c(=N)oc2c1 | nt | nt | nt | nt | nt | -1%
Cc1ccc(OCc2cc(C(=O)N(C)Cc3cnc4ccccn34)no2)cc1C | 12µM* | 15µM* | -1% | ? | -24 | -11%
O=C(CNCc1ccc(Cl)cc1)Nc1cc(S(=O)(=O)N2CCCC2)ccc1Cl | ? | 21µM* | 11% | 3% | -3 | nt
O=C(Nc1cccc(-c2nnc(-c3ccccc3)o2)c1)C1CCCCC1 | 18µM* | ? | 4% | ? | -16 | 7%
Cn1cccc1/C=N/NC(=O)c1cccnc1 | -6% | 3% | -1% | ? | 17 | ?
CCOc1ccccc1N(C)C(=O)c1cc(S(=O)(=O)NCCc2ccc(Cl)cc2)ccc1F | ? | ? | nt | nt | nt | -1%
CSCCC(NS(=O)(=O)c1ccc2c(c1)OCCO2)C(=O)N(C)Cc1ccc(C)cc1 (stereo not drawn) | 15µM* | ? | 18% | ? | 7 | 4%
